A selection: hits, their analogues and other compounds. The true share with any hit is near 7.4%.
Rab9 promoter act: activates the Rab9 promoter | Potency, µM (top dose mostly 9.22 µM), for inactives: top-dose activation, negative = inhibition, most hits filed as activators | 320,000 tested, 2.8% active | Huh7 Rab9 promoter-luciferase reporter, luminescence, 24 h | AID 485297; note: % of control where 0% means no effect; nearly all actives have a fitted effect of over 60% in size
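Luciferase signal after 10 min detection reagent at ambient indicates Rab9 promoter upregulation; stably transfected Huh7 cells were treated 24 h with compound in DMSO at 37 °C, 5% CO2.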
FLuc modulator: firefly luciferase modulation, counter-screen for miR-21 project; P08659; purified FLuc, Km substrates, luminescence inhibition; Potency, µM (titrated, usually from 57.5 µM), for inactives: top-dose activity change, negative = inhibition, most hits filed as inhibitors; 360,000 tested, 6.9% active;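 note: plate controls were vehicle for no effect and reference inhibitor for full effect; nearly all actives have a fitted effect of over 55% in size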
Target sequence (P08659 whole entry, looked up): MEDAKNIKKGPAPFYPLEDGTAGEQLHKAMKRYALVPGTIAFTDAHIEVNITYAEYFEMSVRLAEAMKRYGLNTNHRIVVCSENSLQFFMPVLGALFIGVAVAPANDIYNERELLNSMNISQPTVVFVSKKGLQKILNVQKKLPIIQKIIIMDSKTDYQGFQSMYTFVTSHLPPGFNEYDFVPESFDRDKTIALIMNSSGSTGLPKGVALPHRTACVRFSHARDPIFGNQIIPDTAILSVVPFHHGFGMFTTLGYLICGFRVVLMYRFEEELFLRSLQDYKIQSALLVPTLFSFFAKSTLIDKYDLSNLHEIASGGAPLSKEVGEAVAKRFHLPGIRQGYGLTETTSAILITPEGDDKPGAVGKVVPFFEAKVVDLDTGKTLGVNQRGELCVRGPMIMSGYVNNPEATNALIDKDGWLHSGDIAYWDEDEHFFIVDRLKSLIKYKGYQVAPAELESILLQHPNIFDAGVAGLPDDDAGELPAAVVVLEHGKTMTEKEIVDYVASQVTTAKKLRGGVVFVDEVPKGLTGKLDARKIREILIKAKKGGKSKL
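Biochemical qHTS of compounds, final roughly 60 µM downward over six points, against 10 nM purified firefly luciferase using Km concentrations of substrates (10 uM D-luciferin, 10 uM ATP) in Tris acetate pH 7.5 buffer; luminescence output.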
ELG1 genotoxic: genotoxicity induction in ELG1-luciferase HEK293T cells; Potency, µM (doses to about 46 µM), for inactives: at the highest dose activity change, positive = activation, actives largely listed as activators; 330,000 tested, 1.3% active; AID 504466; HEK293T ELG1-luciferase reporter, luminescence, 16 h; note: % of control where 0% means no effect; nearly all actives have a fitted effect of over 60% in size
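HEK293T cells expressing luciferase-tagged ELG1 were exposed to compound or DMSO vehicle for 16 hr at 37 °C and 5% CO2. Luciferase activity was then measured with ONE-Glo after 30 min at room temperature.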
Luc counter: Kinase-Glo luciferase inhibition (counter-screen) | Q27757 | Kinase-Glo luciferase, ATP luminescence, 8 min | Potency, µM (top dose mostly 38.3 µM), for the others: top-dose activity change, negative = inhibition, usual class: inhibitors | 200,000 tested, 0.28% active; note: % is set by controls: 0 for no effect and ±100 for the full control effect; nearly all actives have a fitted effect of over 60% in size
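Inhibition of Kinase-Glo luciferase light generation was assessed at 10 uM ATP in pH 7.2 imidazole buffer, with luminescence measured after eight minutes at ambient temperature.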
NPC1 promoter act: NPC1 promoter activation. Huh7 NPC1 promoter luciferase reporter, 24 h. Potency, µM (titrated, usually from 9.22 µM), for inactives: top-dose activation, actives largely listed as activators. 320,000 tested, 2.4% active. AID 485313; note: % of control where 0% means no effect; nearly all actives have a fitted effect of over 60% in size
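Quantitative HTS used a cell-based reporter: Huh7 cells stably bearing the NPC1 promoter upstream of luciferase were treated with compounds for 24 h, and promoter activation was read as luminescence.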
SMN2 splice up: SMN2 splice variant enhancement | 210,000 tested, 2.8% active | AID 1458 | Potency, µM (doses to about 46.1 µM), for the others: at the top dose activity change, positive = activation, actives largely listed as activators | HEK293 SMN2-luciferase splicing reporter, luminescence, 30-36 h; note: % of control where 0% means no effect; nearly all actives have a fitted effect of over 55% in size
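HEK293 cells carry an SMN2 […]–luciferase reporter in which exon 7 inclusion puts luciferase in frame. Cells were plated 10-12 h before compound addition, then incubated 30-36 h at 37C. ONE-Glo luminescence was read; sodium butyrate at 4.5 mM final served as control.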
Active calls of the source: *; ? = inconclusive; . = no result given; [ ] = another dose, or the depositor's remark. Calls come from the whole dose curve; as a rule, active = well fitted curve in the direction sought with a large enough effect; inconclusive = small, poorly fitted or top-dose-only effect, or another doubt; inactive = no such curve, though single readings can be large; an effect the other way counts as inactive or inconclusive. Potency is the fitted concentration of half-maximal effect.

SMILES	Rab9 promoter act	FLuc modulator	ELG1 genotoxic	Luc counter	NPC1 promoter act	SMN2 splice up
c1ccc(CN2CCC(=NNc3nc4ccccc4[nH]3)CC2)cc1	0%	19µM*	2%	-2%	-2%	5%
COC(=O)Cc1[nH]n(-c2nc3ccccc3s2)c(=O)c1C(C)=O	15%	9.5µM*	?	?	11%	-19%
O=C(NCc1cccs1)c1ccc(Cn2c(SCc3ccccc3)nc3cccnc32)cc1	.	6.7µM*	.	.	.	.
Cc1ccc(SC/C(O)=C(\C#N)c2nc3ccccc3s2)cc1	-4%	?	-5%	0%	-2%	11%
c1ccc(Cn2nc(-c3ccccc3)nc2-c2ccccc2)cc1	18%	21µM*	?	-10%	13%	25%
Cc1ccc(Cn2ccnc2SCC(=O)Nc2ccccc2C(F)(F)F)cc1	.	0%	.	.	.	.
CCOc1cccc2cc(-c3cn4cc(C)ccc4n3)c(=O)oc12	0.56µM*	0.12µM*	?	-7%	0.63µM*	2.8µM*
Cc1cc(C(=O)COC(=O)c2ccc(O)cc2)c(C)n1-c1ccccc1F	?	2.4µM*	?	1%	?	21%
C/C(=N\Nc1nc2ccc(Cl)cc2o1)c1ccccc1	?	17µM*	4%	.	25%	.
CC(=O)Nc1ccc(-c2csc(NCc3ccco3)n2)cc1	2µM*	7.6µM*	?	2%	2.5µM*	13µM*
CCC(=O)N1CCc2cc(S(=O)(=O)NCCC(=O)Nc3ccc(OC)c(OC)c3)ccc21	.	-2%	.	.	.	3%
O=C(Nc1ccc(S(=O)(=O)N(Cc2ccccc2)c2ccccc2)cc1)c1ccc(F)cc1	.	-1%	.	.	.	.
COc1ccccc1/C=N/OCc1cc(C(C)=O)ccc1OC	-1%[1.84 µM]	-7%	3%	.	-3%	.
Cc1cccc(C)c1Nc1c(-c2ccsc2)nc2cccc(C)n12	.	-12%	.	.	.	2%
CC(C)(C)c1csc(NC(=O)c2ccc(Cl)s2)n1	?	6.7µM*	4%	2%	?	-17%
O=C(Nc1nc2c(s1)CCCC2)c1cccs1	0.71µM*	1.1µM*	?	?	2.8µM*	3.2µM*
CCc1ccc(C(=O)CC2(O)C(=O)N(Cc3ccc(C)cc3)c3ccccc32)cc1 (stereo not given)	.	7.6µM*	.	.	.	-9%
CC(C)OC(=O)COc1ccc(-c2ccccc2)cc1	2%	12µM*	-5%	-4%	0%	7%
COc1ccc(/C=N/NC(=O)c2ccc3c(c2)OCO3)c(C(=O)O)c1OC	0%	-8%	3%	.	-2%	.
COc1cc(C)ccc1OCCCOc1ccccc1Cl	3.5µM*	6.7µM*	?	-4%	2.8µM*	13µM*
COc1ccccc1Cn1cc(C(=O)c2ccc(C)cc2)c(=O)c2cc3c(cc21)OCCO3	.	-13%	.	.	.	-3%
Cc1cc2c(cc3c(SCc4ccccc4Cl)nnc(C)n32)o1	.	13µM*	.	.	.	.
C=C1C(C2(C)C=CC(=O)C(C)(C)C2CC(=O)OC)CC[C@@]2(C)C(c3ccoc3)OC(=O)C3OC132 (stereo not given in full)	.	.	.	1%	.	-5%
N#C/C(=C\c1ccc(N2CCOCC2)o1)C(=O)Nc1ccc(O)cc1	25%	5.4µM*	?	0%	22%	16µM*
Clc1ccc(C2=NNC(=NCc3ccc4c(c3)OCO4)SC2)cc1	15%	19µM*	-7%	.	15%	.
CC(=O)c1ccc(OCc2cc(C(=O)N(C)C3CCOC3)no2)cc1 (stereo not given)	2%	1%	3%	.	8%	.
Cc1cccc(NC(=O)CSc2nnc(NC(=O)C3CC3)s2)c1C	16%	0%	8%	.	-1%	.
COc1ccc(NC(=O)/C=C/c2cccc(Br)c2)cn1	?	13µM*	-12%	.	?	.
Cc1cccc(NC(=O)Nc2cnccn2)c1	-9%	?	0%	-5%	0%	12%

Screening data deposited in PubChem BioAssay by National Center for Advancing Translational Sciences (NCATS).
